Assay results as given in ChEMBL document CHEMBL1961873, “Compounds: GSK PKIS; Assays: Nanosyn kinase panel” (2012).

How the values were obtained:
[1] = molecular target: Tyrosine-protein kinase CSK (Homo sapiens) (UniProt P41240); conditions: at 1 µM;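 further: each value is an averaged inhibition reading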
[2] = molecular target: T1, Discoidin domain-containing receptor 2 (Homo sapiens) (UniProt Q16832); conditions: at 0.1 µM
T1 sequence (whole entry): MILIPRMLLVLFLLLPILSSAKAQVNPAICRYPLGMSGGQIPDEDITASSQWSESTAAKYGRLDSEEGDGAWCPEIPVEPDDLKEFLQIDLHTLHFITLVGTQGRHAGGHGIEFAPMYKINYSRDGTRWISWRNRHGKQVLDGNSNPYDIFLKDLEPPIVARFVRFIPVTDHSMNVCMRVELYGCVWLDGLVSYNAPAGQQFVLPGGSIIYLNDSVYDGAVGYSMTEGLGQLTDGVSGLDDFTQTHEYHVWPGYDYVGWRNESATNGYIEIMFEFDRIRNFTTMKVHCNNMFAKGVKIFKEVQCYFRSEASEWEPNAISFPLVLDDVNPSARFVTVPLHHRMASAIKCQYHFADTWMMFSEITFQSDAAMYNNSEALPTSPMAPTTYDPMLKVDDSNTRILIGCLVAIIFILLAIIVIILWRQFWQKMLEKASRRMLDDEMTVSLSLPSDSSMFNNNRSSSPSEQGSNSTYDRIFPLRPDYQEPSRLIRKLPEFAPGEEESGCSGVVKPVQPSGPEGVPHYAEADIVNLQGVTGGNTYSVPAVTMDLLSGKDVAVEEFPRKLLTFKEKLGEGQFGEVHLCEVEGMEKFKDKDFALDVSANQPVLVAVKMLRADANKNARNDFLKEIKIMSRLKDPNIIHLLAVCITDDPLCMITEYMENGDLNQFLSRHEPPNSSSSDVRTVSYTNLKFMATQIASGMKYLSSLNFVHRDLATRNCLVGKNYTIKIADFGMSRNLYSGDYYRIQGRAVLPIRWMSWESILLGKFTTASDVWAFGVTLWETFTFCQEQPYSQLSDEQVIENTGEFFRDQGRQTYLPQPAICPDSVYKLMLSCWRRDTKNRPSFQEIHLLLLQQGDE

[3] = molecular target: T1, Discoidin domain-containing receptor 2 (Homo sapiens); conditions: at 1 µM
[4] = molecular target: Epidermal growth factor receptor (Homo sapiens) (UniProt P00533); conditions: at 0.1 µM
[5] = molecular target: Epidermal growth factor receptor (Homo sapiens) (UniProt P00533); conditions: at 1 µM
[6] = tested on: Epidermal growth factor receptor (Homo sapiens), P00533 [L858R]; conditions: at 0.1 µM
Epidermal growth factor receptor (Homo sapiens), P00533 [L858R], sequence (P00533 whole entry L858R): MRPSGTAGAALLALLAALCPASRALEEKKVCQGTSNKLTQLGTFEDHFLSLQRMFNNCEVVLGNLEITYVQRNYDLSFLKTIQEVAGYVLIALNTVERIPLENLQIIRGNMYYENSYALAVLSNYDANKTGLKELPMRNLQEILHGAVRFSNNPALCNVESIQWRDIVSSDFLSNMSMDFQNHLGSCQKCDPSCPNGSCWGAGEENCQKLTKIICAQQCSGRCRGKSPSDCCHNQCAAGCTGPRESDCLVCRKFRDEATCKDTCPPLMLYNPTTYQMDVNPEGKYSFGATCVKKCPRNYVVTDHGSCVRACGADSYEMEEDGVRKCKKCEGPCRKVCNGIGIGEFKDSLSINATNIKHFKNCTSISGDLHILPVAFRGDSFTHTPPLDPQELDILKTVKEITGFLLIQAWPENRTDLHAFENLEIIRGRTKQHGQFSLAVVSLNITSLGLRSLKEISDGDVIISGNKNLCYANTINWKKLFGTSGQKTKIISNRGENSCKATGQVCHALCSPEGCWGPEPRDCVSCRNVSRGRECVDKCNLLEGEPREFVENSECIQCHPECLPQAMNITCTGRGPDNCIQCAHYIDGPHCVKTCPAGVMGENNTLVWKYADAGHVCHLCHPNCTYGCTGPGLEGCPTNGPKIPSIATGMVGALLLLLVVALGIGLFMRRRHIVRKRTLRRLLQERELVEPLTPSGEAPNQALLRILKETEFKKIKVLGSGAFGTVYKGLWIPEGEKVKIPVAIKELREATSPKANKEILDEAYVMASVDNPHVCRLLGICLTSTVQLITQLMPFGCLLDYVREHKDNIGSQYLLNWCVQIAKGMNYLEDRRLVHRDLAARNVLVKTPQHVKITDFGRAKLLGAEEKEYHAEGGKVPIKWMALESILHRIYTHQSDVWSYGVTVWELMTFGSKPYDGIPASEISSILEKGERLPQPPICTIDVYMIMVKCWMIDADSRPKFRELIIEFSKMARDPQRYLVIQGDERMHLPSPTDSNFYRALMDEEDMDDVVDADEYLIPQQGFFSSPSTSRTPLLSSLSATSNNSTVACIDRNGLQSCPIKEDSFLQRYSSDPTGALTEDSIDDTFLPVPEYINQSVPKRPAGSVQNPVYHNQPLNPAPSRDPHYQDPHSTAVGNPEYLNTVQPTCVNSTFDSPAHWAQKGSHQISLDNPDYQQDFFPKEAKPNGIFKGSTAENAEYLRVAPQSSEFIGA

[7] = tested on: Epidermal growth factor receptor (Homo sapiens), P00533 [L858R]; conditions: at 1 µM
[8] = tested on: Epidermal growth factor receptor (Homo sapiens), P00533 [L861Q]; conditions: at 0.1 µM
[9] = tested on: Epidermal growth factor receptor (Homo sapiens), P00533 [L861Q]; conditions: at 1 µM
[10] = tested on: Epidermal growth factor receptor (Homo sapiens), P00533 [T790M]; conditions: at 0.1 µM
Epidermal growth factor receptor (Homo sapiens), P00533 [T790M], sequence (P00533 whole entry T790M): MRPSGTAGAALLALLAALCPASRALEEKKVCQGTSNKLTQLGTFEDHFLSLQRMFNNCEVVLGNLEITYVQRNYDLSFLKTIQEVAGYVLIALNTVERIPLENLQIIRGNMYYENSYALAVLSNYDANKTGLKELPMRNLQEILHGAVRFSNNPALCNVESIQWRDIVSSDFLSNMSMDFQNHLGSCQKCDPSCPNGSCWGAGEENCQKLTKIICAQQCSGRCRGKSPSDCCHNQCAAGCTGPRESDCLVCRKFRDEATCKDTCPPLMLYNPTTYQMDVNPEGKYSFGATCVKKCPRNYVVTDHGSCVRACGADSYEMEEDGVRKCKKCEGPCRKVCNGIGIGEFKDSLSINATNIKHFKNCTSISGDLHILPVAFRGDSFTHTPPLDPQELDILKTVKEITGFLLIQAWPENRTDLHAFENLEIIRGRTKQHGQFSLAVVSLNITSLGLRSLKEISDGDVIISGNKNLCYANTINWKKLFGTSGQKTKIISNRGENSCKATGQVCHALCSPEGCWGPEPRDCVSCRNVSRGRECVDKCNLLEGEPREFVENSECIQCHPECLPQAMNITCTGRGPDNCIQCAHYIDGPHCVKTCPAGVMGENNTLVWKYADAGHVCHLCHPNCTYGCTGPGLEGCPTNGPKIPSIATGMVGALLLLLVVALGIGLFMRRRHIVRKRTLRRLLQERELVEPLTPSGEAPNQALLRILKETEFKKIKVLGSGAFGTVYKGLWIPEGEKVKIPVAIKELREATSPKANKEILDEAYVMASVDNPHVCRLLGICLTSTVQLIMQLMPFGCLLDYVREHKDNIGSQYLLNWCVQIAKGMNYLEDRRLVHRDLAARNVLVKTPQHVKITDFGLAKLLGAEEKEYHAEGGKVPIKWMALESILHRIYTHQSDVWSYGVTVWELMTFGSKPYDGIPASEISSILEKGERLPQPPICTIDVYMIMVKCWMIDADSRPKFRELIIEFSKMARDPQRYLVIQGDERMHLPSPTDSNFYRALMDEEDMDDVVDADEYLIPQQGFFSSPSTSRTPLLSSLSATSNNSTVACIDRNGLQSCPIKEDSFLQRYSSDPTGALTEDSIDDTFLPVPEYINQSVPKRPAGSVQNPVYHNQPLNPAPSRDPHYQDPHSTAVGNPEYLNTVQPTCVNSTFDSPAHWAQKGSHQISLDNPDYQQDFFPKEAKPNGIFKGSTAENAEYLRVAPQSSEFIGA

[11] = tested on: Epidermal growth factor receptor (Homo sapiens), P00533 [T790M]; conditions: at 1 µM
[12] = tested on: Epidermal growth factor receptor (Homo sapiens), P00533 [L858R,T790M]; conditions: at 0.1 µM
Epidermal growth factor receptor (Homo sapiens), P00533 [L858R,T790M], sequence (P00533 whole entry T790M/L858R, looked up): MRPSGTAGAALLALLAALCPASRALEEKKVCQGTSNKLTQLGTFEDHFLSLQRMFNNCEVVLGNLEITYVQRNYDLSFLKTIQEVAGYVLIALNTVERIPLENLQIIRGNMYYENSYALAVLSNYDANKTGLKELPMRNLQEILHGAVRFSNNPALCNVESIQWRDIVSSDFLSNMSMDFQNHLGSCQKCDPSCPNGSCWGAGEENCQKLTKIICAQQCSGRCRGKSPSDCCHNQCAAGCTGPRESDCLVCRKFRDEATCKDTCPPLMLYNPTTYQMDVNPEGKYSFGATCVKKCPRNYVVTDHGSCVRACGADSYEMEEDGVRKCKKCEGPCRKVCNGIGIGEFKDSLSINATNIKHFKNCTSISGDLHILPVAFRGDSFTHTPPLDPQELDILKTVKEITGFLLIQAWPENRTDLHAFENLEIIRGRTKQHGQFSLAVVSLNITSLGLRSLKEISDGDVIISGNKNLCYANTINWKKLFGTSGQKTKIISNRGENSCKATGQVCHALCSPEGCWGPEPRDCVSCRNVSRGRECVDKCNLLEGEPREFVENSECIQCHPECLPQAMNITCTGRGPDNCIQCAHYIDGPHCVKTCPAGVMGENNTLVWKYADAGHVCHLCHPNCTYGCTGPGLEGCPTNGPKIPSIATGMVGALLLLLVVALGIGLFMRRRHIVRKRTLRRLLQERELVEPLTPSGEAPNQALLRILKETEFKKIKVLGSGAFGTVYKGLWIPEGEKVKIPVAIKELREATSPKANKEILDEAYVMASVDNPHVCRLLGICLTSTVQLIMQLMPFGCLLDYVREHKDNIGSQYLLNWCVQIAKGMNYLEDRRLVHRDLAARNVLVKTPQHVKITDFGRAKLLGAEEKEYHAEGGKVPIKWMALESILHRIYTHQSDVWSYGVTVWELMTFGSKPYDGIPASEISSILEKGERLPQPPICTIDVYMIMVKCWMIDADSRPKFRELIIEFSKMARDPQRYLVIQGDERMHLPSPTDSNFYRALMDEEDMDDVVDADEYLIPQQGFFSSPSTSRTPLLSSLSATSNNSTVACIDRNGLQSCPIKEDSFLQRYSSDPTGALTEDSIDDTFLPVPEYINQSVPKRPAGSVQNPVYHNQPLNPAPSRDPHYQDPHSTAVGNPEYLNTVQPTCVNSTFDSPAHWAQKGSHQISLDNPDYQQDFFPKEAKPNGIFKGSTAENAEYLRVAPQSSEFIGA

[13] = tested on: Epidermal growth factor receptor (Homo sapiens), P00533 [L858R,T790M]; conditions: at 1 µM
[14] = molecular target: Ephrin type-A receptor 2 (Homo sapiens) (UniProt P29317); conditions: at 0.1 µM
Ephrin type-A receptor 2 (Homo sapiens), sequence (P29317 whole entry): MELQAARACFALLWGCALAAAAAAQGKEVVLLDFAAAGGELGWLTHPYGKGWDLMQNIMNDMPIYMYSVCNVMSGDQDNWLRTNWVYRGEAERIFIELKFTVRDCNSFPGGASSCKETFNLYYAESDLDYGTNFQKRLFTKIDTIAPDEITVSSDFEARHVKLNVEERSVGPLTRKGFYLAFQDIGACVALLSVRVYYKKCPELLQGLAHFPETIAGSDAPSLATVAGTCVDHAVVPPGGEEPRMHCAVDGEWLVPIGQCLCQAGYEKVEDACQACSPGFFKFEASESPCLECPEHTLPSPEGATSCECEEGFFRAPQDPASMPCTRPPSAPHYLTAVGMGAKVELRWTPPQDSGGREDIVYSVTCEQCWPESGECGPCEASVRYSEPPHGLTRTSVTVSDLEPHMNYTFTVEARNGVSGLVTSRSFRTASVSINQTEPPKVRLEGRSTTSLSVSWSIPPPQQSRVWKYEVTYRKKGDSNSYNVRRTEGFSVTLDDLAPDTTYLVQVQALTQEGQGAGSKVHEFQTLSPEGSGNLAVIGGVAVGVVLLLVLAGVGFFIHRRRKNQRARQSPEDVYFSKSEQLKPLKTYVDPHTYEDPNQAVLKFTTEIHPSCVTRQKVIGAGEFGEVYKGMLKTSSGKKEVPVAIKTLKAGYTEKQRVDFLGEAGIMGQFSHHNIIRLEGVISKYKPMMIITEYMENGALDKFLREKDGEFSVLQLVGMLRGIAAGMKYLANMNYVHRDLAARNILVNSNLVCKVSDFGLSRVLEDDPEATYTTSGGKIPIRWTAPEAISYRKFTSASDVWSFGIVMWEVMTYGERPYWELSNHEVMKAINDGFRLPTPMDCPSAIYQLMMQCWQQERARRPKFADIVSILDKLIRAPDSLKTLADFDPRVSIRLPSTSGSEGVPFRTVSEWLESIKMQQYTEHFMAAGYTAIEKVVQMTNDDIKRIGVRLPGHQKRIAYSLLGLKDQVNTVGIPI

[15] = molecular target: Ephrin type-A receptor 2 (Homo sapiens) (UniProt P29317); conditions: at 1 µM
[16] = molecular target: T2, Ephrin type-A receptor 3 (Homo sapiens) (UniProt P29320); conditions: at 0.1 µM
T2 sequence (whole entry): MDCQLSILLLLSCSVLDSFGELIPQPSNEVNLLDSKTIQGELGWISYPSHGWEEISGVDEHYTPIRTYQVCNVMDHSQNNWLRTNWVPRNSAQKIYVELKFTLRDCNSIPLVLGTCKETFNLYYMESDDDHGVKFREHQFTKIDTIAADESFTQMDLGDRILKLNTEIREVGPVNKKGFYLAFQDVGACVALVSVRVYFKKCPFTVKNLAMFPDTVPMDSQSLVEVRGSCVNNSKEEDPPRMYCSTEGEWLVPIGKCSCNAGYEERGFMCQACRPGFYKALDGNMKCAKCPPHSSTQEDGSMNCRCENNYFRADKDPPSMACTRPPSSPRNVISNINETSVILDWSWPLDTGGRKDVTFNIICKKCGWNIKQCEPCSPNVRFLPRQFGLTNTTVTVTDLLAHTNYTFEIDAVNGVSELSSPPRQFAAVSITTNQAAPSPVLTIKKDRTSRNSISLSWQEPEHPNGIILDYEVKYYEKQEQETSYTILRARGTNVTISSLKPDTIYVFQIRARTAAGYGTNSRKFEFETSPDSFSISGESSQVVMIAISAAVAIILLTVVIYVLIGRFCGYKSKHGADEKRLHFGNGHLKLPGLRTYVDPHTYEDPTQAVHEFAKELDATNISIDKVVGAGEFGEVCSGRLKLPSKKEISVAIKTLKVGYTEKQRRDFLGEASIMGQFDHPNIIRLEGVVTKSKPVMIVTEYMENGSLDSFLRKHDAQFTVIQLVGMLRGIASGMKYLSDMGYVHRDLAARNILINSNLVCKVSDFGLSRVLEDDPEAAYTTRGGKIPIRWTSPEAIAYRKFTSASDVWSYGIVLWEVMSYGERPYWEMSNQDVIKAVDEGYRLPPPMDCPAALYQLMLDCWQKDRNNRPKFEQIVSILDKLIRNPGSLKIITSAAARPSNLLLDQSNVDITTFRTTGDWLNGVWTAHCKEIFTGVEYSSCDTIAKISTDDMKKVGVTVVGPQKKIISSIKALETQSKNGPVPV

[17] = molecular target: T2, Ephrin type-A receptor 3 (Homo sapiens); conditions: at 1 µM
[18] = molecular target: Ephrin type-A receptor 4 (Homo sapiens) (UniProt P54764); conditions: at 0.1 µM
[19] = molecular target: Ephrin type-A receptor 4 (Homo sapiens) (UniProt P54764); conditions: at 1 µM
[20] = molecular target: T3, Ephrin type-B receptor 2 (Homo sapiens) (UniProt P29323); conditions: at 0.1 µM;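 further: reported as mean inhibition of EPHB2, from the GSK PKIS dataset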
T3 sequence (whole entry): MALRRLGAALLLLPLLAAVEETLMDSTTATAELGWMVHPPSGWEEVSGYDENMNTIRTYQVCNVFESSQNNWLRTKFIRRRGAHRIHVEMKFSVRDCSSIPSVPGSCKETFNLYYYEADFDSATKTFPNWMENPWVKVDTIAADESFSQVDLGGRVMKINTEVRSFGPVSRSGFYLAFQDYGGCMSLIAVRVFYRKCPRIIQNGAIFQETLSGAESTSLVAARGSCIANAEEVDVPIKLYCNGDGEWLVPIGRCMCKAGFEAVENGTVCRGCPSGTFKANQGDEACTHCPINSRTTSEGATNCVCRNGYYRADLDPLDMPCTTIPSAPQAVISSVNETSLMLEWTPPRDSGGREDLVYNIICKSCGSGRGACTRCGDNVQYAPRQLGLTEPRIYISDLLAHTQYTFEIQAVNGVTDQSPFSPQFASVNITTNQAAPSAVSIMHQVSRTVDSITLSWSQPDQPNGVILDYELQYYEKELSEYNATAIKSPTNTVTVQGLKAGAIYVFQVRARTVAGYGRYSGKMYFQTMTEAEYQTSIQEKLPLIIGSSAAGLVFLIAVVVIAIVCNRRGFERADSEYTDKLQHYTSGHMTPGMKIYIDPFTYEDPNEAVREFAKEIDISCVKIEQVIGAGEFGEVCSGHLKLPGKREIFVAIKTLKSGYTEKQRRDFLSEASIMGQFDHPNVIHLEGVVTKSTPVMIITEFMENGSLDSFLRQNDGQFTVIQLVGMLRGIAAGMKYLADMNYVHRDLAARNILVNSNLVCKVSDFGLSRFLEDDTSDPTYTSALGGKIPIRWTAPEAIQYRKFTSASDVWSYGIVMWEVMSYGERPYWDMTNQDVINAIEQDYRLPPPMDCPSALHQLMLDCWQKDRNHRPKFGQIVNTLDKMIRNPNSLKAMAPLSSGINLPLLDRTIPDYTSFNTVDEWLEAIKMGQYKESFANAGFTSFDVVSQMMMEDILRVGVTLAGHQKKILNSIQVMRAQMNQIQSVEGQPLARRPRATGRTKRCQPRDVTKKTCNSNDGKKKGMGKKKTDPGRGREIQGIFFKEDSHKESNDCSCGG

Tyrosine-protein kinase CSK (Homo sapiens), sequence (P41240 2-450 limits assumed): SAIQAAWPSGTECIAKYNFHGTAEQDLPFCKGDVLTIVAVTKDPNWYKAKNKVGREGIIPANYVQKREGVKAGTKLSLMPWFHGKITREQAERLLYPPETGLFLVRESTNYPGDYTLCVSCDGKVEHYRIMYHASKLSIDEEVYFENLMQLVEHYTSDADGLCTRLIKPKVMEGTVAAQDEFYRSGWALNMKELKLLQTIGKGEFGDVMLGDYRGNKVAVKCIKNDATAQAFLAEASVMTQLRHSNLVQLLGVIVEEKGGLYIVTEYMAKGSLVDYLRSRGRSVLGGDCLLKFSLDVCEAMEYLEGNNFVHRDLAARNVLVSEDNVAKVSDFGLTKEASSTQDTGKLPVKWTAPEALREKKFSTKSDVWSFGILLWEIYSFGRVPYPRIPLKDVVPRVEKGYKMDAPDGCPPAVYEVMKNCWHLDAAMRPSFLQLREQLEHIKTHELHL

| Structure (SMILES) | inhibition [1] [%] | inhibition [2] [%] | inhibition [3] [%] | inhibition [4] [%] | inhibition [5] [%] | inhibition [6] [%] | inhibition [7] [%] | inhibition [8] [%] | inhibition [9] [%] | inhibition [10] [%] | inhibition [11] [%] | inhibition [12] [%] | inhibition [13] [%] | inhibition [14] [%] | inhibition [15] [%] | inhibition [16] [%] | inhibition [17] [%] | inhibition [18] [%] | inhibition [19] [%] | inhibition [20] [%] |
| --- | --- | --- | --- | --- | --- | --- | --- | --- | --- | --- | --- | --- | --- | --- | --- | --- | --- | --- | --- | --- |
| CN1CCC(n2cnc(-c3ccc(F)cc3)c2-c2ccnc(N)n2)CC1 | 1.95 | 0.93 | 1.6 | 5.7 | 12.2 | 3.61 | 16.5 | 1.43 | 6.75 | -0.02 | 1.75 | -4.77 | 0.83 | 0.47 | -0.42 | 1.8 | 2.95 | 5.99 | 7.11 | 5.98 |
| CCn1c(-c2nonc2N)nc2ccccc21 | -0.41 | 1.73 | 2.19 | 2.08 | 1.93 | 3.02 | 0.86 | 1.96 | 0.53 | -0.1 | -1.8 | 2 | -0.39 | -0.14 | 0.64 | 5.44 | 3.08 | 7.78 | 9.13 | 6.72 |
| CCCN1CCC(c2ccc(Nc3nc(Nc4cc(F)ccc4C(N)=O)c4cc[nH]c4n3)c(OC)c2)CC1 | 6.03 | 0.6 | 3.39 | 8.69 | 40.3 | 5.44 | 46.4 | 6.31 | 28.4 | 30.4 | 81.7 | 53.7 | 89.1 | 1.29 | -0.82 | 3.91 | 4.22 | 6.74 | 12.9 | 6.06 |
| FC(F)(F)c1cccc(-c2nn3ncccc3c2-c2ccnc(Nc3ccc4c(c3)OCCO4)n2)c1 | 4.25 | 1.27 | 16.5 | 5.52 | 45.3 | 5.51 | 55.7 | 8.83 | 33.4 | 2.2 | 8.22 | 2.69 | 15.9 | 2.29 | 1.84 | 2.54 | 3.44 | 4.56 | 7.91 | 3.11 |
| CS(=O)(=O)CCNCc1ccc(-c2ccc3ncnc(Nc4ccc(OCc5ccccc5)c(C(F)(F)F)c4)c3c2)o1 | 3.7 | 1.76 | 1.84 | 12.5 | 71.2 | 9.52 | 50.1 | 17.8 | 41.7 | 2.35 | 2.12 | 3.43 | 0.97 | 2.24 | 0.59 | 8.45 | 2.73 | 6.33 | 7.84 | 7.71 |
| COc1cc(Nc2nccc(Nc3ccc4c(C)n[nH]c4c3)n2)cc(OC)c1OC | 67.9 | 9.87 | 43.1 | 8 | 22.2 | 3.36 | 29.9 | 2.9 | 15.6 | 1.4 | 5.15 | 4.13 | 20.9 | 28 | 71 | 6.23 | 15.3 | 41.4 | 75.2 | 19.3 |
| COc1ccc2[nH]c3c4[nH]c5ccc(OC)cc5c4c4c(c3c2c1)C(=O)NC4=O | 9.75 | 2.8 | 16.8 | 2.87 | 23.3 | 18.2 | 64.8 | 7.22 | 21.2 | 3.67 | 17.9 | 9.7 | 53.1 | 2.52 | 0.85 | 5.78 | 6.32 | 10.1 | 22.6 | 10.7 |
